This is a sample that favours compounds with a hit; in the whole collection about 8.1% have one here.
Gal4-VP16 FLuc: counter-screen for ROR gamma inhibitors: Gal4-VP16 reporter | AID 2546 | Potency, µM (titrated, usually from 53.6 µM), inactives show at the top dose activity, negative = inhibition, most hits filed as inhibitors | Drosophila S2 Gal4-VP16 UAS-luciferase, luminescence, 20 h | 3.5% of 310,000 active;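 note: Gal4-VP16 expression switched on by copper sulfate through the metallothionein promoter; % is set by controls: 0 for no effect and ±100 for the full control effect; nearly all actives have a fitted effect of over 50% in size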
Sfp PPTase inh: Sfp phosphopantetheinyl transferase inhibition. Biochemical Sfp PPTase activity, qHTS. Potency, µM, for inactives: largest response in the series, negative = inhibition, usual class: inhibitors. 3.5% of 310,000 active;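 note: the enzyme is Sfp with the accession as filed and its product quenches rhodamine fluorescence; 0% = enzyme reaction without inhibitor and -100% = no enzyme wells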
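Fluorescence-quenching assay: 15 nM Sfp-PPTase preincubated 15 min at room temperature with compound, then 5 uM rhodamine-CoA and 12.5 uM BHQ-2-labelled YbbR peptide added. Fluorescence (ex 525/em 598 nm) read at start and after 30 min; difference gives rate.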
Epigenetic reg: derepresses silenced GFP reporter in murine cells; Potency, µM (highest dose often 53.9 µM), for the others: at the top dose GFP activation, most hits filed as activators; murine LDR cells, GFP reporter derepression, 30 h; AID 1865; 0.2% of 280,000 active; note: % of control where 0% means no effect; nearly all actives have a fitted effect of over 60% in size
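Reporter derepression read as number of fluorescent GFP-positive objects, 20-120 um in size, counted by laser-scanning cytometer. Mouse LDR line with an epigenetically silenced CMV-GFP locus; compound incubation 30 h, 37 C.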
PINK1 expr mod: PINK1 expression modulation. Potency, µM (doses to about 76.6 µM), inactives show top-dose activation (PINK1 increase), most hits filed as activators. AID 624263. PINK1 immunofluorescence, high-content cytometry, 24 h. 0.2% of 410,000 active; active = well fitted activation curve with a large enough effect; inconclusive = small, poorly fitted or top-dose-only effect; cell line not stated here; note: % of control where 0% means no effect; nearly all actives have a fitted effect of over 65% in size
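PINK1 protein, normally rapidly degraded, was detected by immunofluorescence after 24 hour compound treatment of a stable cell line. Titration data (5 concentrations) came from laser-scanning cytometry, with CCCP-treated wells as controls.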
ClpP mod: qHTS Assay for Activators of ClpP. Potency, µM (highest dose often 57.5 µM), without a hit: at the highest dose activity change, negative = active. 1.9% of 340,000 active. ATP-dependent Clp protease proteolytic subunit (Bacillus subtilis (strain 168)), P80244. purified B. subtilis ClpP, FRET peptide cleavage, 20 min; active = well fitted falling curve with a large enough effect; inconclusive = small, poorly fitted or top-dose-only effect; inactive = no such curve, though single readings can be large or run the other way; note: the source files actives as falling curves though it sought activators and does not explain the sign; nearly all actives have a fitted effect of over 65% in size
Target sequence (P80244 whole entry, looked up): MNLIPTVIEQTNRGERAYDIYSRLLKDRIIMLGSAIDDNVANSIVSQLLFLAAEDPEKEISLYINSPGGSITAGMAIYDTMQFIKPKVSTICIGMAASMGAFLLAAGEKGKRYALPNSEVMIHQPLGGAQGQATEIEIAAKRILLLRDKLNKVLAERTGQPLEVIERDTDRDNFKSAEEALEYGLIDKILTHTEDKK
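ClpP 10 microg/mL final, pH 8 Tris/KCl buffer with BSA, glycerol, Tween-20; compound pinned in; FRET-FV substrate; RT 20 min; Ex320/Em430; ΔFRET vs ADEP 5.8 microM, DMSO, no enzyme.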
RORgamma inh: blocks mouse ROR gamma transcriptional activity; Potency, µM (highest dose often 53.6 µM), without a hit: top-dose activity change, negative = inhibition, usual class: inhibitors; Drosophila S2 Gal4-RORgamma UAS-luciferase reporter, 20 h; AID 2551; 5.4% of 310,000 active; note: % is set by controls: 0 for no effect and ±100 for the full control effect; nearly all actives have a fitted effect of over 60% in size
Target sequence (P51450 whole entry, looked up, the tested form may be a part): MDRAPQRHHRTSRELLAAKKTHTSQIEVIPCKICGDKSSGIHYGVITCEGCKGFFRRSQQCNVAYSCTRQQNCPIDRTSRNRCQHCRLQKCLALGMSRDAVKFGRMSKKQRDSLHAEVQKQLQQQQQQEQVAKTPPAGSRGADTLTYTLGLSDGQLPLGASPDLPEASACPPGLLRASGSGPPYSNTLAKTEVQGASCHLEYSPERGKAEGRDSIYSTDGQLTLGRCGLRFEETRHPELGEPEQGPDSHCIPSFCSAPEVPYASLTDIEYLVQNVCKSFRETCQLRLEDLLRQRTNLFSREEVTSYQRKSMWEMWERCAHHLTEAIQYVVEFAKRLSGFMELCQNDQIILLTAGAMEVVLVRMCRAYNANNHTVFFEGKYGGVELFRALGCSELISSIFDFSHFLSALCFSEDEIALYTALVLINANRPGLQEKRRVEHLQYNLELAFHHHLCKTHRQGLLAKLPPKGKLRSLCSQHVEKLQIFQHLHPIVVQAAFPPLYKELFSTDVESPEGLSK
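Luciferase reporter read in Schneider cells carrying Gal4-RORγ (mouse) and UAS-Photinus luciferase; cells given compound 1 h before 700 uM copper sulfate induction, then incubated 20 h at ambient temperature.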
An asterisk follows results filed as active; [ ] = remark or other dose. Unless noted, calls come from the whole dose curve; as a rule, active = well fitted curve in the direction sought with a large enough effect; inconclusive = small, poorly fitted or top-dose-only effect, or another doubt; inactive = no such curve, though single readings can be large; an effect the other way counts as inactive or inconclusive. Potency is the fitted concentration of half-maximal effect.

`CC(=O)NC(c1ccc(C)cc1)c1cc([N+](=O)[O-])c2cccnc2c1O` (stereo not drawn) gave Gal4-VP16 FLuc 4µM*, Sfp PPTase inh inconclusive, Epigenetic reg -1%, PINK1 expr mod 23% and RORgamma inh 2.8µM*.
Cc1nn(-c2ccc(F)cc2)c(-n2cccc2)c1C(=O)N1CCN(c2ccc(F)cc2)CC1 was read as Epigenetic reg -2%, PINK1 expr mod -1% and ClpP mod -2%.
`Cc1cc(C)c(OCC(=O)Nc2nc3ccccc3[nH]2)c(C)c1` gave Gal4-VP16 FLuc -27%, Sfp PPTase inh 20%, Epigenetic reg -2%, PINK1 expr mod 2%, ClpP mod 2% and RORgamma inh 11µM*.
`Cc1[nH]nc(-c2ccc(O)c(C)c2O)c1Oc1ccccc1` gave Gal4-VP16 FLuc inconclusive, Sfp PPTase inh inconclusive, Epigenetic reg 2%, PINK1 expr mod -2%, ClpP mod -4% and RORgamma inh inconclusive.
Screening CC(C)c1ccc(NC(=O)c2cn(C3CCCCC3)c(=O)c3c2c2ccccc2n3C)cc1 returned Epigenetic reg 1%, PINK1 expr mod 0% and ClpP mod 25µM*.
Cc1cccc(/C=N/NC(=O)c2ccccc2OCc2cccc(Br)c2)n1 was read as Gal4-VP16 FLuc inconclusive, Sfp PPTase inh -1%, PINK1 expr mod 7% and RORgamma inh 16µM*.
CNC(=O)/C(C#N)=C\c1ccc(CNS(=O)(=O)c2ccccc2)o1 was read as Gal4-VP16 FLuc -12%, Sfp PPTase inh 11%, Epigenetic reg 2%, PINK1 expr mod 1%, ClpP mod -3% and RORgamma inh 44%.
Screening S=c1[nH]nc(COc2ccccc2)n1/N=C/c1ccc(Br)s1 returned Gal4-VP16 FLuc inconclusive, Sfp PPTase inh -11%, Epigenetic reg 3%, PINK1 expr mod 2%, ClpP mod -2% and RORgamma inh 2.5µM*.
NNc1nc2cc3c(cc2s1)OCCO3 was read as Gal4-VP16 FLuc inconclusive, Sfp PPTase inh 40µM*, PINK1 expr mod -1%, ClpP mod -5% and RORgamma inh inconclusive.
For Clc1cccc(N2CCN(c3ncnc4c3nc3n4CCCCC3)CC2)c1 the results were Epigenetic reg 1%, PINK1 expr mod 5% and ClpP mod 0%.
Nn1c(SCC(=O)N2CCCCC2)nnc1-c1ccncc1 was read as Gal4-VP16 FLuc -4%, Sfp PPTase inh 10%, Epigenetic reg -1%, PINK1 expr mod 4%, ClpP mod 28µM* and RORgamma inh -17%.
`c1ccc(-c2nc(-c3ccccn3)nc(-c3ccccn3)n2)nc1` gave Gal4-VP16 FLuc -14%, Sfp PPTase inh inconclusive, Epigenetic reg 0%, PINK1 expr mod 1%, ClpP mod -9% and RORgamma inh -40%.
Cc1c(NC(=O)c2ccccc2)cc(C(C)C)c(O)c1S(=O)(=O)c1ccc(Cl)cc1 was read as Epigenetic reg -1%, PINK1 expr mod -2% and ClpP mod -4%.
For CCCCN(C)CCNC(=O)c1c(C)oc2ncnc(N3CCOCC3)c12 the results were Epigenetic reg -1%, PINK1 expr mod -1% and ClpP mod -1%.
`CS(=O)c1nc(-c2ccc(Br)cc2)cc(-c2ccccc2)c1C#N` (stereo not drawn) gave Gal4-VP16 FLuc 14µM*, Sfp PPTase inh -4%, Epigenetic reg -1%, PINK1 expr mod -8%[38.3 µM], ClpP mod -15% and RORgamma inh 7.9µM*.
Screening CCCCn1c(-c2cccnc2)n[nH]c1=S returned Gal4-VP16 FLuc -28%, Sfp PPTase inh inconclusive, Epigenetic reg -1%, PINK1 expr mod -2%, ClpP mod 0% and RORgamma inh inconclusive.
`O=C(/C=N/O)NCCCCNC(=O)/C=N/O` gave Gal4-VP16 FLuc -8%[10 µM], Sfp PPTase inh -11%, Epigenetic reg 1%[10.1 µM] and RORgamma inh -13%[10 µM].
For COc1cccc(NS(=O)(=O)c2ccc3c(c2)C2C=CCC2C(c2ccc(C(=O)O)cc2)N3)c1 (stereo not drawn) the results were Gal4-VP16 FLuc -20%, Sfp PPTase inh 32µM*, Epigenetic reg -1%, PINK1 expr mod 7%, ClpP mod 1% and RORgamma inh 8%.
Screening Cn1cc(CNCc2ccc(-n3cccn3)cc2)c(-c2ccccc2F)n1 returned Gal4-VP16 FLuc 11µM*, Sfp PPTase inh 13%, Epigenetic reg -2%, PINK1 expr mod -1% and RORgamma inh inconclusive.
For Cc1cccc(NS(=O)(=O)c2cc(C(=O)O)ccc2Cl)c1 the results were Epigenetic reg 0%.
`O=C1SC(SCc2ccccc2)=N/C1=C\c1ccco1` gave Gal4-VP16 FLuc 10%, Sfp PPTase inh -21%, Epigenetic reg -1%, PINK1 expr mod inconclusive, ClpP mod -1% and RORgamma inh -10%.
`C=CCn1c(Cc2cccc3ccccc23)n[nH]c1=S` gave Gal4-VP16 FLuc 11µM*, Sfp PPTase inh 5%, Epigenetic reg 1%, PINK1 expr mod -2%, ClpP mod -3% and RORgamma inh 4µM*.
Screening O=C(NC1CCCCC1)c1ccc(Cc2nc3ccccc3[nH]2)cc1 returned Epigenetic reg -1%.
COc1cc(=O)n2c(c1C(=O)NC(C)c1ccco1)CCN(Cc1ccccc1C(F)(F)F)CC2 (stereo not drawn) was read as PINK1 expr mod 0%.
Screening O=C(Nc1nnc(-c2ccccc2Cl)o1)c1cccnc1 returned Gal4-VP16 FLuc 1.3µM*, Sfp PPTase inh 11%, Epigenetic reg 0%, PINK1 expr mod -4%[38.3 µM], ClpP mod 2% and RORgamma inh 0.89µM*.
CCOC(=O)c1noc2ncnc(Nc3ccc(C)c(F)c3)c12 was read as Epigenetic reg 9%, PINK1 expr mod 0% and ClpP mod 0%.
For Cc1ccc(-n2c(C)cc(/C=N/NC(=O)c3ccncc3)c2C)cc1 the results were Gal4-VP16 FLuc inconclusive, Sfp PPTase inh -2%, Epigenetic reg 0%, PINK1 expr mod -6%[38.3 µM], ClpP mod 0% and RORgamma inh 7.9µM*.
For CC(/C=N/n1c(C2CCCCC2)n[nH]c1=S)=C\c1ccccc1 the results were Gal4-VP16 FLuc 10µM*, Sfp PPTase inh -10%, Epigenetic reg -1%, PINK1 expr mod 5%, ClpP mod -2% and RORgamma inh 3.5µM*.
